Drawing on the supplement of paper PMC6555819, this text covers PBM binding z-score for 22 sequences.

The test system of this test is RXRa homodimer (NR concentration 180 nM). Put plainly: PBM binding z-score (relative to random genomic background probes); higher = stronger binding; sequences stand for … in GC…GCGATTGACAGCGTAGAATGAAGG
In a few lines: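 Probes were double-stranded and carried 34-nt variable regions with direct-repeat seeds, single-nucleotide variants, half-site ablations and random human genomic background sequences, printed on custom Agilent 4×180K protein-binding microarrays. Arrays were incubated 1 h with ligand-free nuclear receptor dimers in PBS pH 7.4, 2% milk, 0.02% Triton X-100, 1 mM DTT, 0.2 mg/mL BSA and 0.4 mg/ml salmon testes DNA. Antibodies against each partner (one per run) detected binding, and scanned fluorescence was regression-normalized. Binding z-scores use the random background probes as reference.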
For the sequence GATACAGGGTCAGCTAGAGTCCAGAGTATGGAAA, the PBM binding z-score came to 4.32. For AGGATGAGGTTAAGATCAGGGAAACAGAATACAT, the PBM binding z-score is 2.55.

Turning to CCGAGTAGGTTATGGGGCATTCGGGCAACGGTGA, the PBM binding z-score is 0.797.

Sequence TCATAAAGGTAAACAGGTGAAAGTCCGTAAGTTA yielded a PBM binding z-score of 1.74. As to ACAGACAGGGGAGTGAAGGTAACTCAGCTGGACG, the PBM binding z-score was 0.0403. The sequence CATACAGGGTCAGCTAGGCGAGAGTAGGGACGGC yielded a PBM binding z-score of 4.02.

In turn, GCGACTGGGGCAAATCAGGTTACCATAAGGTTGG displayed a PBM binding z-score of 0.576. ACTAGCAGGCCAAGTTTGGTTCACTCAAACAAAG: the PBM binding z-score is -0.193. Take CCTAGTTTGTCAAGGTCACACACGCTATAGGTAC: the PBM binding z-score came to 4.73. The same measure for CCTACTGGGCCAAAAGTCATTGATTCCAATGCTC: 0.153.

Turning to TCTAGTTGGGCAAAGGTCACACACTCGAAATGCG, the PBM binding z-score came to 7.41. In the case of TCTCGGAGGACACGAAGCTCAGAGCTTTCCAGAG, the PBM binding z-score is -0.175. With ATCTCTAGGTAACCAAGTTCAATGAATGCCGAAC the figure was 0.925.

Take ACTATTAGTTGACTTAGTGCAACCGATACGACGC: the PBM binding z-score amounted to 0.369. For the sequence CTCGACAGGTCGTGCTCAGGTGAGTATACCAAAC, the PBM binding z-score was determined as 1.3. The sequence TCTTGTAAATCAGCAGGTTAAGAAAGCTGGCCAA came in with a PBM binding z-score of 0.361. Regarding CCGACTGGGGCAGAAAGGTTAACATACCATCCGG, the PBM binding z-score came to 2. As for CCTACTGGGCCATTCAGAGGTCTTTGATCATATG, the PBM binding z-score was -0.258. As to CCTCGGAGGACCACAGGAGGTCAGAGCTGCCAGA, the PBM binding z-score is 1.85. For the sequence ATCTCTAGGTAAAGAGAGTTCAGTGAATGCAAAT, the PBM binding z-score turned out to be 0.653. Sequence TCTTGGAGATCAACAGGAGGTTAAGAAAGATCGA returned a PBM binding z-score of 1.3. In turn, CCTCGGAGGAAAGAAGGTCAGAGCTGTCCGCTTT gave a PBM binding z-score of 1.44.
